TROY NFkB inh – TROY signaling inhibition. 360,000 compounds, 0.98% hits. inhibition, % at 10 µM. Q293 LMP1-TROYcd NF-kB luciferase reporter, 4 h;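 active means compounds whose plate-normalised and pattern-corrected inhibition of the luciferase reporter signal at the single screening dose is 50% or more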
EWS-Fli inh – inhibitors of EWS/Fli oncoprotein transcriptional activity. A673 NR0B1-luciferase reporter, viability-normalised. inhibition, % at 12.6 µM. 350,000 compounds, 0.67% hits. AID 651661;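 active means mean inhibition of at least 50% after viability correction, with every replicate also passing that limit; inconclusive means mean reaches 50% but only one of two replicates passes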;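 further: firefly luciferase signal divided by Alamar Blue viability fluorescence both relative to DMSO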
LMP1 NFkB inh – Epstein-Barr LMP1 NF-kappaB reporter inhibition; LMP1-induced NF-kappaB luciferase reporter cells, luminescence; 350,000 compounds, 0.69% hits; inhibition, % at 12.5 µM; AID 504558; in the data active means inhibition above about 41%; inconclusive means no clear call, values can overlap the other calls;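 further: 0% = neutral control wells and 100% = reference inhibitor control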
TWEAK Fn14 block – inhibitors of TWEAK-Fn14 interaction signaling. TWEAK-stimulated Fn14 reporter cells, luciferase luminescence, 8 h. inhibition, % at 10 µM. 360,000 compounds, 2% hits; in the data active means inhibition above about 50%
PAX8 reporter – inhibitors of PAX8 transcriptional activity in RMG-I cells. RMG-I TPO-luciferase reporter, SteadyGlo, 24 h. inhibition, % at 12.6 µM. 360,000 compounds, 1.2% hits;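 active means mean replicate inhibition at least 60% with every replicate also reaching 60%; inconclusive means only one of the two criteria is met; inactive means mean below 60% and not all replicates reaching 60%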;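 further: luciferase light reporting Pax8 driven TPO promoter activity; plate controls were median of neutral control wells for no effect and mitoxantrone controls for full effect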
LGR2 antag – Drosophila LGR2 receptor signaling inhibition | HEK293 LGR2, CRE-luciferase, bursicon-stimulated, 4 h | inhibition, % at 9.99 µM | 380,000 compounds, 0.35% hits;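 active means drop in luminescence signal, shown as inhibition above about 50% in the replicate tests, limit read from the data, passing the limit was not always enough; inconclusive means probably only some replicates passing the limit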;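 further: agonist challenge used bursicon conditioned medium at about half maximal strength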
Starred values were filed as active, the others as inactive; ? = inconclusive; · = not tested or not shown. This is a sample that favours compounds with a hit; in the whole collection about 3.2% have one here.

SMILES	TROY NFkB inh	EWS-Fli inh	LMP1 NFkB inh	TWEAK Fn14 block	PAX8 reporter	LGR2 antag
COc1cc(Cl)c(NC2=CC(=O)C(=O)c3ccccc32)c(OC)c1	20	5	1	25	95*	-13
O=[N+]([O-])c1nn(-c2ccc3c(c2)OCCO3)n(O)c1=Nc1ccc(Cl)cc1	88*	16	58*	100*	·	34
O=C(Nc1ccc(Oc2c(F)c(F)c(F)c(F)c2F)cc1)OC1CCN2Cc3ccccc3N=C12 (stereo not given)	61*	·	-98	37	·	·
COc1ccc(NC(=O)N(C)C[C@@H]2OCCCC[C@H](C)Oc3ccc(NC(=O)Nc4ccc(F)cc4)cc3C(=O)N([C@@H](C)CO)C[C@@H]2C)cc1	·	-2	·	·	-18	5
Cc1nc(SCCC(=O)O)c2cc(-c3ccccc3)sc2n1	39	63*	37	49	-4	23
Cc1noc(C)c1S(=O)(=O)N(C)C[C@H]1OCCCC[C@H](C)Oc2ccc(NC(=O)Cc3ccccc3)cc2C(=O)N([C@H](C)CO)C[C@H]1C	·	-9	·	·	-7	16
CCCCC(=O)NC(c1ccccc1OC)c1ccc2cccnc2c1O (stereo not given)	-10	40	66*	-3	88*	20
CC(=O)NC(CCc1ccc(Cl)c(Cl)c1)c1cccc(O)c(=O)c1 (stereo not given)	14	-3	32	3	91*	·
Cc1ccccc1S(=O)(=O)N1[C@@H]2CNC[C@H]1C2c1ccc(-c2ccncc2)cc1 (stereo not given in full)	·	8	·	·	6	16
CC(C)NC(=O)N(C)C[C@@H]1Oc2c(NC(=O)Nc3ccccc3)cccc2C(=O)N([C@@H](C)CO)C[C@H]1C	·	-4	·	·	-22	5
CC(OC(=O)c1ccc(O)cc1)C(=O)Nc1nc(-c2ccccc2)cs1 (stereo not given)	42	-25	-10	55*	14	-2
O=C(C[C@@H]1CC[C@@H]2[C@H](COC[C@@H](O)CN2C(=O)Nc2cccc(Cl)c2)O1)NCc1ccccc1F	·	-13	·	·	-6	-23
Cc1ccc(S(=O)(=O)C(NC(=O)c2ccccc2)=C(Cl)Cl)cc1	-45	·	-111	65*	10	·
O=C(Nc1ccc(F)cc1)N1CC(=O)N2[C@H](C1)[C@H](c1ccc(C#Cc3ccc(F)cc3)cc1)[C@@H]2CO	·	-5	·	·	68*	22
Cc1ccccc1Nc1nc(N)nc(CN(C)c2ccccc2)n1	-17	·	-5	3	·	·
COc1ccc(S(=O)(=O)Nc2ccc3c(c2)CC(=O)N([C@H](C)CO)C[C@H](C)[C@@H](CN(C)Cc2ccccc2)O3)cc1	·	12	·	·	18	-1
NC(=O)c1ccsc1NC(=O)c1ccc2c(c1)CCCC2	20	11	-69	48	-4	63*
COc1ccc(NC(=O)Nc2ccc3c(c2)CC(=O)N([C@H](C)CO)C[C@@H](C)[C@@H](CN(C)S(=O)(=O)c2ccc(OC)cc2)O3)cc1	·	9	·	·	3	-2
CCC(=O)N1C[C@@H](C)[C@@H](OC)CN(C)C(=O)c2cc(NC(=O)Nc3ccccc3)ccc2OC[C@@H]1C	·	-2	·	·	6	1
O=C(CNC(=O)C1CCCCC1)OCC(=O)c1ccc(F)cc1	9	2	-2	2	0	-3
Cc1ccc(C(=O)NC(=C(Cl)Cl)S(=O)(=O)c2ccc(C)cc2)cc1	-35	·	-21	54*	·	-5
O=C(O)c1cccc(N2C(=O)CSC2=S)c1	-25	5	-4	4	-28	6
N#CC1(C#N)CC(C=O)=C(N)C1(C#N)CC(=O)C12CC3CC(CC(C3)C1)C2 (stereo not given)	31	5	20	87*	-17	2
O=C(C[C@H]1C[C@H]2c3cc(NC(=O)Cc4ccncc4)ccc3O[C@H]2[C@@H](CO)O1)NCc1ccc(-c2ccccc2)cc1	·	17	·	·	13	-15
CCN(c1ccccc1)S(=O)(=O)c1ccc(Cl)c(NC(=O)Nc2ccc(Cl)cc2C#N)c1	-26	-5	85*	25	10	34
SMILES	TROY NFkB inh	EWS-Fli inh	LMP1 NFkB inh	TWEAK Fn14 block	PAX8 reporter	LGR2 antag
COc1ccccc1NC(=O)N1CC(=O)N2[C@H](C1)[C@H](c1ccc(C#CC(C)C)cc1)[C@@H]2CO	·	-3	·	·	16	-3
CN(C(=O)CN1C(=O)/C(=C/c2ccccc2Cl)SC1=S)C1CCS(=O)(=O)C1 (stereo not given)	-12	5	2	5	1	-9
CN1C/C(=C/c2cccnc2)C(=O)/C(=C/c2cccnc2)C1	8	·	1	65*	-2	4
COc1cc(OC)c(OC)cc1/C=C1\CCC/C(=C\c2cc(OC)c(OC)cc2OC)C1=O	11	6	13	56*	37	2
Cc1ccc(S(=O)(=O)Nc2cccc3c2O[C@H](CN(C)S(C)(=O)=O)[C@H](C)CN([C@H](C)CO)C3=O)cc1	·	-11	·	·	9	-2
COC(=O)[C@H]1[C@@H](O)[C@@]2(O)c3c(OC)cc(OC)cc3O[C@@]2(c2ccc(OC)cc2)[C@@H]1c1ccc(F)cc1	·	39	·	·	98*	86*
O=C(O)c1ccc(NC2=C(Cl)C(=O)c3ccccc3C2=O)cc1	42	?	-1	43	83*	10
Cc1ccc(OCCCCCCN2CCNCC2)c(Br)c1	49	33	1	58*	-38	?
O=C(NCC[C@H]1CC[C@@H](NC(=O)C2CC2)[C@H](CO)O1)c1cc(Cl)cc(Cl)c1	·	5	·	·	·	4
CC1CCc2nc(N)c(C#N)c(-c3cccnc3)c2C1 (stereo not given)	54*	3	59*	83*	-62	27
COc1ccc(NC(=O)COC(=O)[C@@H]2CCCN2C(=O)c2cccs2)c(OC)c1	-8	·	-1	5	·	·
O=C(O)/C=C\C(=O)NCc1ccccc1	-16	·	-11	0	-2	·
CN1C(=O)c2cc(NC(=O)C3CC3)ccc2OC[C@H]2O[C@@H](CC(=O)Nc3ccc(F)cc3)CC[C@@H]21	·	4	·	·	36	-14
CC1CCC(C(C)C)C(OC(=O)CSc2nnc(N)s2)C1 (stereo not given)	3	·	-10	-14	·	·
CC1=NN(c2cccc(C(=O)O)c2)C(=O)/C1=C\C=C/c1ccccc1	54*	46	·	91*	2	?

Source: PubChem (several laboratories)
